# Values joined by “and” are separate entries in the source; they are usually repeats but may differ in a detail not shown here. Equal values may be shown once. Out of some 360,000 compounds screened, about 2,100 (0.58%) were called active. What follows is part of a selection rich in actives, with near analogues and random picks from the rest. A number with no mark means an inactive call.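 How the source made its calls: active means inhibition above a per-plate cutoff, the mean of that plate's test compounds plus 3 SD (cut at about 27% in these data); inactive means the rest.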
# Biological target: Muscarinic acetylcholine receptor M5 (Homo sapiens) (UniProt P08912)
# Test: CHRM5 blockers of acetylcholine calcium response – CHO cells, Fluo-8 calcium fluorescence, primary screen (AID 624040);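 further: 0% = acetylcholine EC80 with DMSO and 100% = DMSO without agonist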
# Settings: CHO-hM5 cells, ACh EC80, at 3 µM, hits give high values
# Chain of Muscarinic acetylcholine receptor M5 (Homo sapiens) (P08912 whole entry, looked up): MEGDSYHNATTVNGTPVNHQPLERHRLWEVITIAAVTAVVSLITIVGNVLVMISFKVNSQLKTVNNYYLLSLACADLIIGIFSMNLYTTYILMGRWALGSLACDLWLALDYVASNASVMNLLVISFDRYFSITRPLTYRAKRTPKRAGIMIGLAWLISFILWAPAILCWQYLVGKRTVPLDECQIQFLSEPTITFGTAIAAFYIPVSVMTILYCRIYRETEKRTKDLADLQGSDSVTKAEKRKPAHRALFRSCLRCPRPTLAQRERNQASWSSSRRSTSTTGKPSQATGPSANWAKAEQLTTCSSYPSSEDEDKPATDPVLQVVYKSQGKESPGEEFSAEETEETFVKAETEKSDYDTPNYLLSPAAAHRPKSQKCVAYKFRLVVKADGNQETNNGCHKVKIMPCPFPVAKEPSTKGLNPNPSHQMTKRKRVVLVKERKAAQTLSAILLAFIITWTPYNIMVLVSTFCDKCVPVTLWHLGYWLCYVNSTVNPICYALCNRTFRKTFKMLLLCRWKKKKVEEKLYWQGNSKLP
row,SMILES,inhibition
1,COC(=O)c1ccc(NC(=O)c2ccccc2NS(=O)(=O)c2ccccc2)cc1,31.6% (active)
2,COc1ccccc1NS(=O)(=O)c1ccc(C)c(C(=O)NCC(c2ccco2)N(C)C)c1 (stereo not drawn),6.64%
3,COc1ccc(C(C(=O)NCC2CCCO2)N(C(=O)Cn2nnc3ccccc32)c2ccc(NC(C)=O)cc2)cc1OC (stereo not drawn),-5.21%
4,O=C(Cc1ccc(S(=O)(=O)N2CCOCC2)s1)N1CCN(c2ccc(C(F)(F)F)cc2[N+](=O)[O-])CC1,17.4%
5,CCc1c(Nc2ccccc2Cl)nc(N)[nH]c1=O,6.79%
6,CCOCCn1[nH]c2ccccc2c1=O,3.03%
7,COc1ccc(CCNC(=O)CCc2ccccc2O)cc1OC,-1.37%
8,COc1ccc(CCNc2nc(C)cc(C)n2)cc1OC,1.9%
9,COc1ccc(S(=O)(=O)NCCCCOc2ccc(Cl)cc2)cc1,32.2% (active)
10,CC1=C(C(=O)N2CCOCC2)CC(CC(=O)NCc2ccco2)C(=O)N1Cc1ccc(F)cc1 (stereo not drawn),-4.73%
11,CC(C)C(=O)N1CCN(CCN=CC2=C(O)CC(c3ccco3)CC2=O)CC1 (stereo not drawn),-10.8% and 8.17%
12,CCCCCC1CCC(c2nnc(SCC(C)=O)o2)CC1 (stereo not drawn),-0.26%
13,CSc1ccccc1OCc1cc(C(=O)N2C[C@H]3CC[C@H]2C3)no1,23.9%
14,COc1ccc(C(c2nnnn2C2CCCC2)N2CCN(C/C=C/c3ccccc3)CC2)cc1 (stereo not drawn),42% (active)
15,Cc1ccc(C(=O)C[n+]2cc(-c3ccccc3)n3c2CCCCC3)cc1,4.95% and 0.73%
16,CN(Cc1ccc(CNC[C@H]2O[C@@H](n3cnc4c(N)ncnc43)[C@H](O)[C@@H]2O)o1)S(C)(=O)=O,-3.06%
17,O=S(=O)(Nc1ccccc1)c1ccc(NS(=O)(=O)c2cccs2)cc1,3.98%
18,CN(CC(=O)Nc1cccc(F)c1)C(=O)C1=COCCO1,11.4%
19,CCCCN(C(=O)C(CCSC)N1C(=O)c2ccccc2C1=O)c1c(N)n(CCC)c(=O)[nH]c1=O (stereo not drawn),-3.24%
20,Cc1cc(-c2ccc(S(=O)(=O)N3CCc4ccccc4C3)s2)on1,5.38%
21,CC(C)C[C@H](NC(=O)N1CCn2c1nc1ccccc12)C(=O)NC1CC1,0.78%
22,C=CC1=C(C(=O)O)N2C(=O)[C@@H](NC(=O)/C(=N/OCC(=O)O)c3csc(N)n3)[C@H]2SC1,-2.27%
23,CCCC(=O)N1CCC1(C)C(=O)Nc1ccc(-n2cncn2)cc1 (stereo not drawn),-3.91%
24,CCN1CCC2(CC1)N=C(c1ccc(F)cc1)C(=S)N2C(=O)c1ccc(C)cc1,69.5% (active)
25,Cc1cccc(C)c1NC(=O)C(c1ccc(C(F)(F)F)cc1)n1c(=O)c(-c2ccco2)nc2ccccc21 (stereo not drawn),-5.75%
26,CCOC(=O)C1=NN(c2ccc(Cl)cc2)/C(=C/C2=NCCc3cc(OC)c(OC)cc32)S1,-2.43%

row,SMILES,inhibition
1,CCSc1nsc(NC(=O)Nc2cccc(C(C)=O)c2)n1,22.5%
2,CCC(C)(C)NC(=O)c1cc([N+](=O)[O-])ccc1N1CCCCC1,6.53%
3,NC(=O)C1CCN(C(=O)c2ccc(F)c(S(=O)(=O)N3CCOCC3)c2)CC1,13.8%
4,CCOc1ccc(-n2c(SCC(=O)NC3CCS(=O)(=O)C3)nnc2-c2cccnc2)cc1 (stereo not drawn),0.02%
5,Nc1c(Cl)cc(-c2csc(N3CCCC3c3nc4cc(Cl)c(Cl)cc4n3CCOCCO)n2)cc1Cl (stereo not drawn),15.2%
6,COc1ccc(-n2nnc3c(=O)n(CC(=O)OCc4ccccc4)cnc32)cc1,4.49%
7,CCCn1nc(C(=O)N2CCCc3ccccc32)c2ccccc2c1=O,12.6%
8,CCOc1ccc(N2C(=O)CC(N(CCc3ccc(OC)c(OC)c3)C(=S)Nc3ccccc3)C2=O)cc1 (stereo not drawn),30.8% (active)
9,O=C(OCc1nnc(-c2ccccc2)o1)c1cc(=O)[nH]c2ccccc12,6.31%
10,N#C/C(=C/c1ccc(N2CCCCC2)o1)C(=O)NCCc1c[nH]c2ccccc12,31.6% (active)
11,Cc1ccc(-c2c[n+](CC(=O)Nc3ccccc3)c3n2CCC3)cc1,2.52%
12,CC(C)OCCCNc1ncnc2c1[nH]c1ccc(F)cc12,36.1% (active)
13,COC(=O)[C@@]12C[C@@H](CC(=O)N3CCCCC3)C(=O)N(Cc3ccc4c(c3)OCO4)C1=CCC(C)(C)C2,-4.41%
14,CCN(CC)S(=O)(=O)c1ccc(N(C)Cc2cccc(OC)c2OC)nc1,22.7%
15,COc1c(O)ccc2c1CN1CCc3cc4c(cc3C1C2)OCO4 (stereo not drawn),4.81%
16,Cc1ccc(NC(=O)c2ccc(Oc3ncccn3)cc2)cc1,9.93%
17,O=C(CSc1nc(-c2ccccc2)cs1)Nc1cccc([N+](=O)[O-])c1,14.8%
18,CC(C)(C)C(=O)/C(C#N)=C/c1ccc(O)cc1,4.34%
19,CCOc1ccc(C(C)=O)cc1CSc1nnc(-c2ccncc2)n1CCOC,12%
20,CC(C)S(=O)(=O)c1csc(NC(=O)Nc2ccc(Cl)cc2)c1Cl,37.3% (active)
21,CCCCC(=O)NNC(=S)NC(=O)C(c1ccccc1)c1ccccc1,28.1% (active)
22,COC(=O)c1c(-c2cccs2)csc1NC(=O)CSc1ncnc2sc(C)c(C)c12,-0.42%
23,O=C(Nc1ccc(Cl)cn1)c1ccccc1-c1ccccc1,10.9%
24,CCN(CC)CCOC(=O)c1ccc(NC(=O)CNC(=O)c2ccccc2)cc1,10.2%
25,CCN1CCC(O)(/C=C/c2ccc(C)cc2)C(C(=O)/C=C/c2ccc(C)cc2)C1 (stereo not drawn),5.72%
26,CN1CCC(=NNC(=O)c2ccc(N(Cc3ccc(Cl)cc3)S(C)(=O)=O)cc2)CC1,-3.74%

row,SMILES,inhibition
1,CN1CCC[C@@H]1CCO[C@](C)(c1ccccc1)c1ccc(Cl)cc1,98.5% (active)
2,CC(C)c1ccc(C=NNc2ccc([N+](=O)[O-])cn2)cc1,27.5% (active)
3,CCc1ccc(CNC(=O)C2CCN(c3nnc(C)c4c(C)n(-c5ccc(C)cc5)nc34)CC2)cc1,0.33%
4,CC(C)(C)S(=O)(=O)N1Cc2cc(CO)cc(CCO)c2[C@H]1CCO,-3.33%
5,COc1ccccc1OCCNC(=O)CCNC(=O)c1ccccc1Cl,17.2%
6,CSc1nsc(NC(=O)Nc2ccccc2)n1,31.1% (active)
7,Cc1cc(CN(C)C(=O)c2cc(COc3ccc(C)c(C)c3)on2)n[nH]1,-7.18%
8,O=C(c1cncc(Br)c1)N1CCN(c2ccc([N+](=O)[O-])cc2)CC1,15.7%
9,O=[N+]([O-])c1c(NCCO)cc(Sc2nc3ccccc3s2)c2nonc12,29.2% (active)
10,CCCCCc1c(-c2cccc(Br)c2)ncn1CCc1ccccc1OC,-1.26%
11,COc1cccc(-c2ccc(C#N)c(SCC(=O)NCCc3ccc(Cl)cc3)n2)c1,-0.91%
12,CC(C)CN(C(=O)CSc1ncnc2sccc12)C1CCS(=O)(=O)C1 (stereo not drawn),1.5%
13,CCOC12CC(C)(C)CC(C)(CC3=C1C(=O)CC(C)(C)C3)C2 (stereo not drawn),-1.41%
14,CCN1/C(=C\c2ccc3ccccc3[n+]2CC)Sc2cc(C)ccc21,48.1% (active)
15,CC/C(=C\c1ccc(Cl)cc1)c1ccncc1,4.13%
16,CC(=O)CC(CC(=O)NC1CCCCC1)c1ccccc1 (stereo not drawn),8.42%
17,COc1ccc(-c2[nH]ncc2CN(C)Cc2cccnc2)c(F)c1,-5.23%
18,Cc1cc2cc(CNC(=O)c3ccc(S(=O)(=O)N4CCOCC4)cc3)ccc2[nH]1,13.1%
19,CCOc1ccc(Br)cc1S(=O)(=O)N1CCC(C(=O)O)CC1,10.7%
20,COc1cc(C)nc(N2CCCC(C(=O)NCC(C)C)C2)n1 (stereo not drawn),-3.29%
21,CCCCCCC(O)(CCN1CCCCC1)c1ccccc1 (stereo not drawn),97.8% (active)
22,COc1ccc(-c2cc3nc(C)c(CCC(=O)NC(C)CCc4ccco4)c(C)n3n2)c(OC)c1 (stereo not drawn),-13.5%
23,CCCCN(CCCC)CCNC(=O)CN1C(=O)COc2ccc(S(=O)(=O)N3CCOCC3)cc21,-0.51%
24,CCCCn1nnnc1C(c1cccc(OC)c1OC)N1CCN(C/C=C/c2ccccc2)CC1 (stereo not drawn),47% (active)
25,COc1ccc(C(=O)Oc2ccc(-c3nnco3)cc2)cc1S(=O)(=O)N1CCOCC1,15.9%
26,CC(=O)Nc1ccc(S(=O)(=O)NCC(=O)OCc2cc(=O)oc3ccc4ccccc4c23)cc1,0.62%
